# Compounds with a hit are over-represented: about 19% of the library has one in this group of screens.
# TDP1 cell noCPT = qHTS for Inhibitors of human tyrosyl-DNA phosphodiesterase 1 (TDP1): qHTS in cells in absence of CPT. DT40 Tdp1-/- hTDP1 cells, no CPT, ATP luminescence, 48 h. Potency, µM (top dose mostly 46.2 µM), without a hit: at the highest dose activity change, negative = growth inhibition, usual class: inhibitors. 420,000 tested, 15% active. AID 686978, 2013; also: potency is read from the fitted curve at half-maximal effect; % is scaled to controls: 0 for no effect and ±100 for the full control effect; nearly all actives have a fitted effect of over 55% in size
#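 Compound effects on proliferation are scored in DT40 Tdp1-/-;hTDP1 cells in the absence of CPT. ATP levels (CellTiter-Glo luminescence) are recorded after a ≥48 hr, 37 °C incubation.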
# HepG2 tox = qHTS for Inhibitors of TGF-b: Cytotox Counterscreen; 410,000 tested, 0.76% active; Potency, µM (titrated, usually from 46.1 µM), for the others: at the highest dose activity change, negative = cytotoxicity, hits mostly cytotoxic; HepG2 CAGA-GFP viability, ATP luminescence, 18 h; also: potency is read from the fitted curve at half-maximal effect
#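 HepG2 CAGA-GFP cells (1000/well, DMEM with 1% FBS) received compound, then TGF-beta at 500 pg/mL final, and were incubated 18 hours at 37 degrees C. Viability was read by CellTiter-Glo luminescence. Media-only wells were set as complete cell-killing and DMSO as no toxicity.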
# TDP1 block = qHTS Assay for Inhibitors of Tyrosyl-DNA Phosphodiesterase (TDP1) | 350,000 tested, 0.28% active | Tyrosyl-DNA phosphodiesterase 1 (Homo sapiens), Q9NUW8 | AID 485290, 2010 | Potency, µM (series often up to 130 µM), for the others: top-dose activity change, negative = inhibition, hits mostly inhibitors | recombinant TDP1, AlphaScreen DNA substrate cleavage; also: potency is read from the fitted curve at half-maximal effect; % is scaled to controls: 0 for no effect and ±100 for the full control effect; nearly all actives have a fitted effect of over 40% in size
# Target sequence (Q9NUW8 whole entry, looked up): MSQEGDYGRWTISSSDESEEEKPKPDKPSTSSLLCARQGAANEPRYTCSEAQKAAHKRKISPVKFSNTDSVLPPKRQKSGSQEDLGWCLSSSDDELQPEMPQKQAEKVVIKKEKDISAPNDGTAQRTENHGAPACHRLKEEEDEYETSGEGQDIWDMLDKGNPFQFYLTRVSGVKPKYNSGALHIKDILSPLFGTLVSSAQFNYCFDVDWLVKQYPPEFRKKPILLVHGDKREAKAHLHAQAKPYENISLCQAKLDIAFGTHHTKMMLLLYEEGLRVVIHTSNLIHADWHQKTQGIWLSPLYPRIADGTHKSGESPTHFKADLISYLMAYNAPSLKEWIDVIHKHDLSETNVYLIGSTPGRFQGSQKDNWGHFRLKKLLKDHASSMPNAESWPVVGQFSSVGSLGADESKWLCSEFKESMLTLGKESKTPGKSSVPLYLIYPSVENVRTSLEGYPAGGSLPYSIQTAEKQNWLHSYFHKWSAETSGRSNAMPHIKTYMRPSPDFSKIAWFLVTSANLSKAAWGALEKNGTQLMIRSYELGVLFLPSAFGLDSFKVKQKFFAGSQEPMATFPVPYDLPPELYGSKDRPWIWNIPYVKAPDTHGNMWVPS
#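 Tdp1 1 nM final; 15 min RT w/ cpd; substrate 15 nM, 5 min; beads 10 ug/ml, 10 min; AlphaScreen read. Neg ctrl: no enzyme.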
# TGFb inhibitor = qHTS for Inhibitors of TGF-b | HepG2 CAGA-GFP TGF-b/SMAD3 reporter, GFP fluorescence, 18 h; TGF-beta stimulated, 500 pg/mL final | 410,000 tested, 1.2% active | Potency, µM (doses to about 46.1 µM), for the others: at the highest dose activity, negative = inhibition, actives largely listed as inhibitors | AID 588855, 2011; also: potency is read from the fitted curve at half-maximal effect; % is scaled to controls: 0 for no effect and ±100 for the full control effect; nearly all actives have a fitted effect of over 65% in size
#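 Inhibition of TGF-beta-driven CAGA-GFP reporter expression in HEPG2 cells is measured by cellular GFP fluorescence after 18 h stimulation with 500 pg/mL recombinant TGF-beta in 1% FBS medium at 37 degrees C.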
# DT40 TDP1 CPT = qHTS for Inhibitors of human tyrosyl-DNA phosphodiesterase 1 (TDP1): qHTS in cells in presence of CPT; Potency, µM (top dose mostly 46.2 µM), for the others: at the highest dose activity change, negative = growth inhibition, actives largely listed as inhibitors; 420,000 tested, 12% active; chicken DT40 Tdp1-/-;hTDP1 cells + 20 nM CPT, ATP luminescence, 48 h; also: potency is read from the fitted curve at half-maximal effect; % is scaled to controls: 0 for no effect and ±100 for the full control effect; nearly all actives have a fitted effect of over 55% in size
#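 Chicken DT40 Tdp1-/- cells complemented with human TDP1, 400 cells/well, exposed to compounds plus 20 nM camptothecin for at least 48 h at 37 C; viability read as ATP content by CellTiter-Glo luminescence.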
# IL-1B inflam inh = qHTS for Inhibitors of Inflammasome Signaling: IL-1-beta AlphaLISA Primary Screen | activity change, % at 57.5 µM | 360,000 tested, 4.7% active | THP-1 LPS/ATP IL-1B secretion, AlphaLISA, 16 h; hits give low values | AID 743279, 2014; in the data active = activity change below about -50%; inconclusive = mostly about -30% to -49%; also: % is scaled to controls: 0 for no effect and ±100 for the full control effect
#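 THP-1 cells pretreated 1 hr with compounds (up to 57.5 uM final), then stimulated with LPS (250 ng/mL final) plus ATP (1.25 mM final); secreted IL-1B measured by AlphaLISA after 16 hr, decreased signal indicating inhibition.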
# * marks the source's active call; other numbers are inactive results; i = inactive; ? = inconclusive; nt = no result given; [ ] = another dose, or the depositor's remark. Unless noted, calls follow the shape of the dose curve; as a rule, active = well fitted curve in the direction sought with a large enough effect; inconclusive = small, poorly fitted or top-dose-only effect, or another doubt; inactive = no such curve, though single readings can be large; an effect the other way counts as inactive or inconclusive.
SMILES,TDP1 cell noCPT,HepG2 tox,TDP1 block,TGFb inhibitor,DT40 TDP1 CPT,IL-1B inflam inh
COc1ccc(N2CCN(C(=O)CSc3c4c(nc5ccc(Cl)cc35)CCCC4)CC2)cc1,14.6µM*,-33.7%,9.3%,?,20.6µM*,nt
COc1cc(C(CCN2CCOCC2)c2c(OC)cc(OC)c3c(C)cc(=O)oc23)cc(OC)c1OC (stereo not drawn),-28.4%,-3.3%,12.7%,-15.5%,?,-9.1
C=CCNC(=O)C(=O)Nc1cc2c3c(c1)CCC(=O)N3CCC2,-0.4%,-6.5%,1.0%,-3.4%,-0.1%,12.3
CC1CCCN(C(=O)COc2ccc(NC(=O)c3cccs3)cc2)C1 (stereo not drawn),-15.6%,-4.6%,-1.2%,1.7%,-8.9%,-56.5*
CCc1ccc2c(-c3cccc(Cl)c3)nc(=O)n(CC)c2n1,?,nt,10.7%[56.1 µM],nt,14.1%,nt
Cc1cccc(N2CCN(C(=S)Nc3ccc4nc(N5CCN(C)CC5)cc(C)c4c3)CC2)c1C,1.03µM*,-21.2%,6.2%,-19.7%,1.3µM*,4.2
O=[N+]([O-])c1nn(-c2ccc3c(c2)OCCO3)n(O)c1=NC1CCN(Cc2ccccc2)CC1,?,-23.3%,5.4%,-11.3%,10.3µM*,5.5
CC1CCCC(C)N1CC(O)Cn1c2ccccc2c2ccccc21 (stereo not drawn),2.59µM*,-0.1%,2.7%,6.6%,1.84µM*,-8.5
COc1ccc(OC)c(NC(=O)CSc2nc3ccccc3c(=O)n2CCC(=O)NC2CCCCC2)c1,-5.6%,2.4%,4.4%,8.4%,-6.5%,nt
O=C(c1cc2ccccc2cc1O)N1CCN(c2ccc([N+](=O)[O-])cc2)CC1,14.6µM*,-3.9%,nt,?,29.1µM*,0.3
COc1ccc(C2=C(Nc3ccccc3)c3ccccc3C2=O)cc1,?,-17.4%,-0.6%,?,-11.7%,15.5
O=C(CCC1CCCN(C(=O)c2cc3ccccc3o2)C1)NCc1ccc(F)c(F)c1 (stereo not drawn),16.4µM*,-28.1%,nt,?,16.4µM*,0.0
O=C1CC(c2ccccc2)Sc2ccccc2N1Cc1ccc(F)cc1 (stereo not drawn),nt,-41.1%,-6.8%,?,nt,nt
O=C(c1sc2cc([N+](=O)[O-])ccc2c1Cl)N1CCCCC1,?,-14.6%,5.8%,-7.6%,-2.4%,?
O=C1c2cccc3c2[C@H](CCC3)CN1[C@@H]1CN2CCC1CC2,15µM*,nt,nt,nt,16.8µM*,nt
COC(=O)c1cccc(Nc2nc(-c3cccnc3)nc3ccccc23)c1,9.2µM*,-5.8%,nt,1.1%,?,-22.3
CCc1ccc(CCC(=O)N2CCN(S(=O)(=O)c3ccc(Br)cc3)CC2)cc1,18.4µM*,-14.4%,nt,-21.6%,?,-6.7
COc1ccc(-c2cc(C(=O)N3CC4(C)CC3CC(C)(C)C4)no2)cc1OC (stereo not drawn),16.4µM*,9.4%,6.8%,14.0%,?,-2.4
CCN1C(=O)C(CC(=O)Nc2ccc(OC)cc2)N(CCCN2CCN(c3ccc(OC)cc3)CC2)C1=S (stereo not drawn),16.4µM*,-20.5%,7.4%,-29.0%,20.6µM*,-29.9

# Screening results as filed in PubChem.
